Compound activity deposited in PubChem BioAssay by National Center for Advancing Translational Sciences (NCATS).
Marburg entry inh – qHTS for inhibitors of binding or entry into cells for Marburg Virus | Marburg virus pseudotyped entry inhibition, cell reporter | Potency, µM (series often up to 37.8 µM), for inactives: at the highest dose activity change, negative = inhibition, most hits filed as inhibitors | hit rate 1.8% among 300,000; calls by dose curve; tested in HEK293 cells; note: potency is the fitted concentration of half-maximal effect; % is set by controls: 0 for no effect and ±100 for the full control effect
FMDV antiviral – High Throughput Screening for Foot and Mouth Disease Virus Antivirals; FMDV antiviral cell-based qHTS; Potency, µM (doses to about 57.9 µM), without a hit: at the highest dose activity change, negative = inhibition, hits mostly inhibitors; hit rate 1.2% among 410,000; AID 1159524, 2015; calls by dose curve; tested in HEK293T cells; note: read-out not given here; potency is the fitted concentration of half-maximal effect; % is set by controls: 0 for no effect and ±100 for the full control effect; nearly all actives have a fitted effect of over 45% in size
HCV inhibitor – qHTS Assay for Inhibitors of Hepatitis C Virus (HCV) | Huh7.5.1 HCVcc-Cre infection, luciferase reporter, 44 h | hit rate 3.4% among 340,000 | Potency, µM (doses to about 41.8 µM), inactives show at the top dose activity change, negative = inhibition, hits mostly inhibitors; active = well fitted inhibition curve with a large enough effect; inconclusive = small, poorly fitted or top-dose-only effect, or another doubt; inactive = no such curve, though single readings can be large or run the other way; note: potency is the fitted concentration of half-maximal effect; % is set by controls: 0 for no effect and ±100 for the full control effect
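HCVcc-Cre virus at an moi near 0.5 was added right after compound to cells cultured 4 h from seeding (1,000 cells/well). Luciferase activity was determined 44 h later, 15 min after substrate addition at RT.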
SARS PLpro yeast – qHTS of Yeast-based Assay for SARS-CoV PLP | S. cerevisiae expressing SARS-CoV PLpro, growth rescue | Potency, µM (series often up to 32.9 µM), for the others: top-dose activity, positive = growth rescue, usual class: activators | hit rate 0.19% among 330,000 | AID 485353, 2010; calls by dose curve; note: potency is the fitted concentration of half-maximal effect; 0% is about no effect; nearly all actives have a fitted effect of over 55% in size
HCMV inh – qHTS Assay for inhibitors of the human cytomegalovirus (HCMV). activity change, negative = inhibition, % at 57.5 µM. HFF cells, HCMV-luciferase reporter, 72 h; stronger effect = lower value. hit rate 4.5% among 410,000. AID 1259415, 2018; in the data active = activity change below about -60%; inconclusive = no clear call, values can overlap the other calls; inactive = above about -39%; note: % is set by controls: 0 for no effect and ±100 for the full control effect
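Screen run at 2 compound doses on HFFs infected with reporter HCMV, MOI 1 PFU/cell. Luciferase activity from cell lysates at 72 h post infection gave inhibition relative to buffer-only and Salinomycin wells.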
LASV entry inh – qHTS for Inhibitors of binding or entry into cells for Lassa Virus; Potency, µM (highest dose often 37.9 µM), for the others: top-dose activity change, negative = inhibition, actives largely listed as inhibitors; Lassa virus pseudotype entry inhibition, cell reporter; hit rate 1.2% among 300,000; calls by dose curve; tested in HEK293 cells; note: potency is the fitted concentration of half-maximal effect; % is set by controls: 0 for no effect and ±100 for the full control effect; nearly all actives have a fitted effect of over 50% in size
The depositor's hits bear a star; u = inconclusive; x = not tested or not shown; ! = not active in a repeat; [ ] = dose if it differs, or a comment. This is a sample that favours compounds with a hit; in the whole collection about 8% have one here.

SMILES	Marburg entry inh	FMDV antiviral	HCV inhibitor	SARS PLpro yeast	HCMV inh	LASV entry inh
COc1ccc(OC)c(-n2nnnc2SCC(=O)Nc2ccc(C(=O)N3CCCCC3)cc2)c1	-23%	x	-24%	-1%	-64*	-17%
COc1ccc(CCNC(=O)CCn2c(SCC#N)nc3ccccc3c2=O)cc1OC	u	8%	13µM*	3%	-8	-30%
CCc1ccc(-n2c(=O)c3c4c(sc3n(CC(=O)c3ccc(F)cc3)c2=O)CCC4)cc1	-2%[46.1 µM]	-21%	x	x	-88*	19%[46.1 µM]
COc1ccc(-c2cccc(NC(=O)c3ccco3)c2)nn1	10%	-6%	-2%[8.37 µM]	-7%	-34	u
O=C(NC(=S)NC1CCS(=O)(=O)C1)c1ccccc1 (centres undefined)	x	2%	7%	0%	-29	x
O=C1C(Cc2ccccc2)Nc2ncnc(N3CCOCC3)c2N1Cc1ccccc1 (centres undefined)	x	0%	-6%	-9%	-101*!	x
CCOC(=O)N1CCN(Cc2nc3cc(NC(=O)c4ccccc4Cl)ccc3n2C(C)C)CC1	u	u	x	x	-90*	-19%[46.1 µM]
Cc1ccc(Sc2ccc(CN3CCCC3)cc2[N+](=O)[O-])cc1	x	-25%	u	1%	-27	x
CCS(=O)(=O)c1ncc(Cl)c(C(=O)Nc2ccccc2)n1	u	u	x	x	-103*	u
CCOc1ccc(C(=O)O/N=C(\N)c2ccccn2)cc1OCC	x	26%	13µM*	-11%	42	x
CCOC(=O)c1c(C)n(-c2ccc(OC)cc2)c2ccc(O)c(CN(C)C)c12	x	u	u	-3%	u	x
c1ccc2c(N3CCNCC3)nsc2c1	u	2%	u	1%	-107*	u
COC1=C(N)C(=O)c2nc(-c3nc(C(=O)O)c(C)c(-c4ccc(OC)c(OC)c4O)c3N)ccc2C1=O	0.058µM*	4µM*	0.32µM*	-67%	x	0.082µM*
N#C/C(=C\c1ccc(Cl)cc1)C(=O)NCC1CCCO1 (centres undefined)	x	-2%	x	x	5	-12%[46.1 µM]
Cc1ccc(C)c(N(C)C(=O)CCNC(=O)Cn2cnc3ccccc3c2=O)c1	x	-14%	x	x	-7	2%[46.1 µM]
CN(C(=O)c1cccc(NC(=O)Cc2ccc(NC(=O)C3CCCN(C(=O)C4CCCC4)C3)cc2)c1)C1CCCCC1 (centres undefined)	x	u	u	x	-21	x
CCn1cc(CN2CCCC(C(=O)c3ccc(-c4ccccc4)cc3)C2)cn1 (centres undefined)	u	-9%	u	-1%	-61*	u
Cc1nn(-c2ccccc2)c2c1N(CCCC(=O)NCc1ccccc1)C(=O)CS2	x	-16%	x	x	6	-20%[46.1 µM]
CCc1ccc(CN2CCC(n3nccc3NC(=O)c3ccccc3C)CC2)cc1	u	-11%	14µM*	0%	-35	u
CCC(Oc1ccc(F)cc1)C(=O)Nc1c(C(=O)c2ccc(C)cc2)oc2ccccc12 (centres undefined)	u	-21%	x	x	-27	3%[46.1 µM]
CC(C)(C)OC(=O)[C@H](Cc1ccccc1)NC(=O)c1nc[nH]c1C(=O)N1CCN(c2ccccc2)CC1	x	-11%	11%	0%	12	x
O=C(CSC1=NNC(c2ccccn2)S1)Nc1ccc(C(F)(F)F)cc1 (centres undefined)	u	-15%	-2%	-16%	-75*	u
CC(O)(COc1ccccc1)c1ccc2c(c1)CN(Cc1ccc3nsnc3c1)CCO2 (centres undefined)	x	-16%	x	x	x	x
ClC(=C\c1ccccc1)/C=N/N1CCN(c2ccccn2)CC1	-8%	12%	17%	-6%	-70*	-29%
CCc1ccc(NC(=O)C(C)OC(=O)c2ccc(NS(=O)(=O)c3ccc(C)c([N+](=O)[O-])c3)cc2)cc1 (centres undefined)	u	-17%	11µM*	1%	62	u
SMILES	Marburg entry inh	FMDV antiviral	HCV inhibitor	SARS PLpro yeast	HCMV inh	LASV entry inh
CC(CNC(=O)c1ccc2nc(CCc3ccccc3)oc2c1)c1ccccc1 (centres undefined)	x	-4%	x	x	27	-28%[46.1 µM]
COCC(C)NCc1cc2ccc(OC)cc2nc1N1CCN(c2ccc(F)cc2)CC1 (centres undefined)	x	-23%	x	x	x	x
CCc1nnc(NC(=O)c2ccc(S(=O)(=O)N(C)c3ccccc3)cc2)o1	u	0%	7.1µM*	7%	-75*	u
O=C(Nc1cccc(S(=O)(=O)N2CCCCC2)c1)Nc1ccc(Cl)cc1Cl	u	u	u	-7%	-100*	u
Cc1onc(-c2c(F)cccc2Cl)c1C(=O)Nc1ccc(S(=O)(=O)N2CCOCC2)cc1	u	-18%	3%	5%	-69*	-26%
CCOC(=O)C1=NN(c2ccc(C)cc2)C2(S1)SC(C(C)=O)=C(C)N2c1ccccc1 (centres undefined)	u	-24%	14µM*	-2%	-30	u
CCc1ccccc1NC(=O)c1cc(S(=O)(=O)N2CCCc3ccccc32)ccc1F	x	u	x	x	-32	-1%[46.1 µM]
O=C(CSc1nccn1-c1ccc(F)cc1)Nc1ccc(OC(F)(F)F)cc1	x	-18%	x	x	-68*	-30%[46.1 µM]
COc1cc(/C=N/NC(=O)COc2cccc(F)c2)ccc1OS(=O)(=O)c1ccc(C)cc1	u	0%	u	11%	u	u
COc1ccc(CC(=O)Nc2cc3oc4ccccc4c3cc2OC)cc1	2%	67%	4.5µM*	-2%	63	5%
CCN(CC)C(=O)CSc1nc2cc(OC)c(OC)cc2c(=O)n1Cc1ccc(Cl)cc1	u	-13%	u	-6%	-78*	u
O=C1CCCC2=C1C(c1ccccc1)C1C(=O)c3ccccc3C1=N2 (centres undefined)	-2%	-19%	u	29%	20	-18%
COc1ccc(CCC(=O)N2CCc3c([nH]c4ccccc34)C2c2ccc(F)cc2)cc1 (centres undefined)	x	-15%	x	x	-80*	u
CN(C)c1ccc(/C=N/n2ncc3ccccc32)cc1	10µM*	x	u	6%	x	13µM*
COc1ccc(C(=O)c2cnc3ccc(C)cc3c2S(=O)(=O)c2ccccc2)cc1	u	13%	x	x	-98*	x
Cc1cccc(CSc2nc3c(c(-c4cccs4)c2C#N)CN(C)CC3)c1	u	-16%	u	-9%	-3	u
CCc1cccc(NC(=S)N2CCC(c3ccccc3)C2)c1 (centres undefined)	u	17%	-17%	-5%	-5	u
COC(=O)c1c(C)n(-c2ccc(OC)cc2)c2ccc(O)cc12	u	-10%	11µM*	4%	-38	u
COc1cccc(-c2nc(CS(=O)(=O)CC(=O)Nc3ccc(C(C)=O)cc3)c(C)o2)c1	x	-18%	11µM*	-4%	10	x
CNC(=S)N/N=C(\C)c1ccc(Cl)s1	1%	-14%	-8%	u	-7	-1%
